Screen size: about 200,000 compounds; about 18,000 (9%) were called active. Rule as the data show it: active = inhibition above about 50%; inactive = the rest. This excerpt belongs to a sample that is enriched for actives.
Test: antileishmanial activity against promastigotes – primary screen (AID 1063);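 also: promastigotes grown with compound for 44 hours at 28 °C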
Conditions: Leishmania major promastigotes, resazurin fluorescence viability; at 10 µM; active compounds read high

| Compound | inhibition |
| --- | --- |
| CN(c1ccccc1)S(=O)(=O)c1cc(C(=O)OCC(=O)N2CCN(C(=O)c3ccco3)CC2)ccc1Cl | -3.3% (inactive) |
| Cc1ccc(OCCCC(=O)NC(C)c2ccccc2)c(C)c1 (stereo not given) | 11.7% (inactive) |
| CCOc1ccc(C(=O)NC2CCN(C(=O)Nc3ccccc3OC)CC2)cc1 | -1.82% (inactive) |
| O=C(Nc1ccc(F)cc1)C1CCN(C(=O)c2ccc([N+](=O)[O-])cc2)CC1 | 5.08% (inactive) |
| OCCNc1nc2ccccc2n1-c1ncnc2sc3c(c12)CCC3 | 60.8% (active) |
| Cc1cc(C)c2[nH]c(=O)c(C(c3nnnn3Cc3ccc4c(c3)OCO4)N3CCCC3)cc2c1 (stereo not given) | 27.4% (inactive) |
| Brc1ccc2nc(N3CCCC3)sc2c1 | 17% (inactive) |
| Cc1ccsc1C1C(C#N)=C(N)OC2=C1C(=O)CC(C)C2 (stereo not given) | 5.83% (inactive) |
| CC12CCC(C(=O)N(c3cccc(Cl)c3)C1=O)C2(C)C (stereo not given) | -2.92% (inactive) |
| CCC(C)(C)NC(=O)C(c1ccccn1)N(C(=O)c1csnn1)c1ccccc1 (stereo not given) | -5.39% (inactive) |
| CCN(CC)S(=O)(=O)c1ccc(N(C)CCc2ccc(OC)c(OC)c2)nc1 | 20.7% (inactive) |
| Cc1cccc(C)c1NC(=O)C1CCCN1C(=O)OC(C)(C)C (stereo not given) | -5.04% (inactive) |
| COc1ccccc1CC(=O)Nc1ccc([N+](=O)[O-])cc1OC | -0.93% (inactive) |
| COc1ccc(-n2nnnc2SCC(=O)Nc2ccccc2)cc1 | -4.13% (inactive) |
| Cc1cccc(C)c1NC(=S)N(Cc1cccnc1)Cc1ccccc1Cl | 93.8% (active) |
| Cc1cc(C(C)(C)C)cc(S(=O)(=O)Nc2ccc(C(=O)O)cc2)c1C | -3.3% (inactive) |
| COc1ccc(OC)c2[nH]c(=O)c(CCNC(=O)C(=O)c3c[nH]c4ccccc34)cc12 | -6.77% (inactive) |
| COc1ccccc1NC(=O)/C=C/C(N)=O | 59.7% (active) |
| S=C1Nc2cc(Cl)ccc2Sc2ccccc21 | -5.54% (inactive) |
| CS(=O)(=O)c1ccc2nc(NC(=O)c3ccc(Cl)nc3)sc2c1 | 3.2% (inactive) |

| Compound | inhibition |
| --- | --- |
| COc1ccccc1CNC(=O)CNC(=O)c1cn(-c2ccccc2OC)c(=O)c2ccccc12 | -2.45% (inactive) |
| COCC(C)n1c(SCc2ccc(C(=O)OC)o2)nc2ccccc2c1=O (stereo not given) | 89% (active) |
| COc1ccccc1NC(=O)c1ccc(C)s1 | 13.5% (inactive) |
| COc1ccc(C(=O)NC2CCN(C(=S)NCCc3ccccc3)CC2)cc1 | -3.89% (inactive) |
| C=CCn1c(SCc2c(C(=O)OC)sc(N)c2C(=O)OC)nnc1-c1ccc(Cl)cc1 | 50.9% (active) |
| COc1ccccc1N(CC(=O)N1CCCCC1)S(=O)(=O)c1ccccc1 | -2.25% (inactive) |
| C=CCC1(CC=C)CCCN1C(=O)CC1C(=O)NCCN1Cc1ccccc1OC (stereo not given) | 2.2% (inactive) |
| CCOc1cc2[nH]c(=O)n(Cc3ccc(C(=O)NCCCN4CCCC4=O)cc3)c(=O)c2cc1OCC | -1.97% (inactive) |
| CCOc1ccccc1-n1c(SCC(=O)NCc2ccco2)nnc1-c1ccncc1 | 67.1% (active) |
| CCn1c2ccccc2c2cc(NC(=O)COC(=O)c3cc(S(=O)(=O)N4CCCCC4)ccc3Cl)ccc21 | 73.8% (active) |
| O=C(NCc1ccco1)C1CCCN(S(=O)(=O)c2ccccc2)C1 (stereo not given) | -0.05% (inactive) |
| COc1ccc(Br)cc1/C=N/Nc1ccc(Cl)c(C(=O)O)c1 | -11.3% (inactive) |
| COCCN(CCOC)C(=S)Nc1ccccc1Cl | -4.19% (inactive) |
| COC(=O)C1=C(C)NC(=O)/C1=C/c1ccc(CNS(=O)(=O)c2ccc(C)cc2)o1 | 15.8% (inactive) |
| CC(=O)c1cnc(SCC(=O)O)nc1C | -12.2% (inactive) |
| CC(Sc1nnnn1C)C(=O)NC(=O)NC1CCCCC1 (stereo not given) | -2.91% (inactive) |
| CCOC(=O)c1cnc2ccc(F)cc2c1Nc1ccc2c(c1)OCCO2 | 85.4% (active) |
| O=C(CSC1=NCCS1)Nc1nc(-c2ccccc2)cs1 | 67.4% (active) |
| Cc1cc(CNCc2c(C(=O)N(C)Cc3ccccc3)nc3ccccn23)nn1C | 0.26% (inactive) |
| O=C(C(=O)N1CCc2ccccc2C1)c1c[nH]c2ccccc12 | 4.91% (inactive) |

| Compound | inhibition |
| --- | --- |
| C/C(=N/OC(=O)c1cccc(C(F)(F)F)c1)c1cnccn1 | -8.57% (inactive) |
| CCCNC(=O)c1ccc(Cl)c(Cl)c1 | -4.03% (inactive) |
| Cc1cccc(OCC(O)Cn2c(=N)n(CCN3CCOCC3)c3ccccc32)c1 (stereo not given) | 10.1% (inactive) |
| O=C(NCc1ccco1)C1(c2ccc(Cl)cc2)CCCC1 | 76.6% (active) |
| O=C(Oc1ccc([N+](=O)[O-])cc1)c1ccc(Cl)c(S(=O)(=O)N2CCCCC2)c1 | 56.8% (active) |
| Cc1ccc(CN2CCN(Cc3ccc4ncccc4c3)CC2CCO)cc1 (stereo not given) | 73.7% (active) |
| Cc1ccccc1NC(=O)NNC(=O)OC(C)(C)C | -6.97% (inactive) |
| CCN1CCN(CC(=O)c2cc(OC)c(OC)c(OC)c2)CC1 | -5.32% (inactive) |
| CCOC(=O)N/N=C/c1cccnc1 | 1.46% (inactive) |
| Nc1nc(SCC(=O)N2CCN(S(=O)(=O)c3ccc(Cl)cc3)CC2)n[nH]1 | -1.03% (inactive) |
| CCCN(CC(=O)Nc1ccc(OC)c(OC)c1)CC(=O)Nc1ccc(F)c(F)c1F | -4.92% (inactive) |
| O=C(N/N=C/c1ccc(OCc2ccccc2)cc1)c1ccc(O)cc1 | 12.5% (inactive) |
| O=C(CC1Nc2ccccc2NC1=O)Nc1ccccc1NC(=O)CC1Nc2ccccc2NC1=O (stereo not given) | -4.12% (inactive) |
| Cc1c(C(=O)CN2CCOCC2)[nH]c2ccccc12 | -3.24% (inactive) |
| CC(C)N1CCC(NC(=O)Nc2ccccc2)CC1 | -2.35% (inactive) |
| O=C(O)CSc1nccc2ccccc12 | -6.68% (inactive) |
| COc1ccc(-c2cc(-c3ccc(N)cc3)nc(N)c2C#N)cc1OC | -6.13% (inactive) |
| CCOC(=O)Nc1sc(C(=O)N(C)C)c(C)c1C(=O)OCC | 7.28% (inactive) |
| CCOC(=O)C(NC(C)=O)C(=O)Nc1ccc(OC)cc1 (stereo not given) | -2% (inactive) |
| COc1ccc([N+](=O)[O-])cc1NC(=O)COC(=O)/C=C/c1ccco1 | -8.41% (inactive) |

From PubChem BioAssay AID1063 (University of Pittsburgh Molecular Library Screening Center, 2008)
